# Several values for one entry are separate records, joined by “and”; a condition that tells them apart may be missing. Equal values may be shown once. Activity calls are given as the source filed them. How the source made its calls: active means hit-call score of the fitted dose curve at least 0.9, where 1 is the maximum; inactive means score below 0.9.
# What was measured:
# [1] = ATG_CRE_CIS: Attagene CIS-FACTORIAL HepG2 Assay for human cAMP Responsive Element (CRE) binding protein 3 (AID 2282926); settings: HepG2 CRE cis-reporter, Attagene multiplexed mRNA; actives raise or lower the signal
# Summary of the method: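 HepG2 cells transiently transfected with a multiplexed reporter library (CRE-driven unit among them) were dosed for 24 h. Reporter mRNA was quantified by RT-PCR, fluorescent labelling, HpaI digestion and capillary electrophoresis, with bidirectional fitting against DMSO baseline.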
# [2] = target: CCAAT/enhancer-binding protein beta (Homo sapiens) (UniProt P17676); assay: ATG_C_EBP_CIS: Attagene CIS-FACTORIAL HepG2 Assay for human CCAAT/Enhancer Binding Protein (C/EBP) beta (AID 2282927); settings: HepG2 Attagene cis-factorial transcription factor reporter; actives raise or lower the signal
# Sequence of CCAAT/enhancer-binding protein beta (Homo sapiens) (P17676 whole entry, looked up): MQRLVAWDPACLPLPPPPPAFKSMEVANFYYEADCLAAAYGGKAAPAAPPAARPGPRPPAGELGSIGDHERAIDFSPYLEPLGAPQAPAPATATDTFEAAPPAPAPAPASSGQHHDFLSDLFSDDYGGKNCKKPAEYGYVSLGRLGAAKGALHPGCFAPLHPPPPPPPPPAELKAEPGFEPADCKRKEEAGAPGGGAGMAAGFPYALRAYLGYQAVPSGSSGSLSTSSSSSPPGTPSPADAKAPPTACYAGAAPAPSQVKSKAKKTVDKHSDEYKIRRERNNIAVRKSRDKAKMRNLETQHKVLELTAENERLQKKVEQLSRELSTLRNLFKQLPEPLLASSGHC
# Summary of the method: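 Endogenous transcription factor activity in human liver HepG2 cells is inferred from induction of a CEBPB-linked reporter mRNA. Exposure lasts 24 h; activity is fitted in both directions relative to DMSO.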
# [3] = ATG_CMV_CIS: Attagene CIS-FACTORIAL HepG2 Assay for human CMV (Internal Marker) (AID 2282928); settings: HepG2 CMV promoter reporter, transcription factor profiling; actives raise or lower the signal;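 further: endpoint acts as a background internal control marker rather than a target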
# Summary of the method: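 CMV internal-marker background readout in transiently transfected HepG2 cells bearing cis-regulated reporter units. Reporter mRNA is measured 24 h after dosing by RT-PCR and capillary electrophoresis, with bidirectional fitting against DMSO.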
Structure (SMILES),outcome [1],outcome [2],outcome [3],AC50 [3],AC50 [1],AC50 [2]
CCCCN(C)C,inactive,inactive,inactive,,,
O=C(Nc1cccc([N+](=O)[O-])c1)c1cc2ccccc2cc1O,inactive,inactive,inactive,,,
FCOC(C(F)(F)F)C(F)(F)F,inactive,inactive,inactive,,,
COC(=O)C(F)(F)C(F)(F)C(F)(F)C(F)(F)C(F)(F)F,inactive,inactive,inactive,,,
NCc1cccc(CN)c1,inactive,inactive,inactive,,,
CCCCCC(C)OC(=O)COc1ccc(Cl)c2cccnc12 (stereo not given),inactive,inactive,inactive,,,
FC(F)(F)C(F)(F)C(F)(F)Br,inactive,inactive,inactive,,,
CCCCCc1ccc(O)cc1,inactive,inactive,,33.4 µM (active),,
Oc1ccc(Cc2ccccc2O)cc1,inactive,inactive,inactive,,,
Nc1ccc(O)c(C(=O)O)c1,inactive,inactive,inactive,,,
NNC(=O)CCCCC(=O)NN,inactive,inactive,inactive,,,
Cc1ccccc1OCC(=O)O,inactive,inactive,inactive,,,
OCCN1CN(CCO)CN(CCO)C1,,inactive,inactive,,145 µM (active),
CCCCCCCCCCCCOC(=O)c1cc(O)c(O)c(O)c1,inactive,inactive,inactive,,,
C=CC(=O)OCCN(CC)CC,,,,63.2 µM (active),26.9 µM (active),44.2 µM (active)
FC(OC(F)(F)C(F)(F)C(F)(F)F)C(F)(F)F (stereo not given),inactive,inactive,inactive,,,
O=C1OC(=O)C(F)(F)C1(F)F,inactive,inactive,inactive,,,
C/C=C/C(=O)C1=C(C)CCCC1(C)C,,inactive,,174 µM (active),34.4 µM (active),
Oc1c(Cl)ccc(Cl)c1Cl,inactive,inactive,inactive,,,
Oc1cccc2c(O)cccc12,inactive,inactive,,64.5 µM (active),,
Oc1c(Cl)cc(Cl)cc1Sc1cc(Cl)cc(Cl)c1O,inactive,inactive,inactive,,,
CCCCCCCCC1CCC(=O)O1 (stereo not given),inactive,inactive,inactive,,,
c1ccc(CNc2ncnc3c2ncn3C2CCCCO2)cc1 (stereo not given),inactive,inactive,inactive,,,

Structure (SMILES),outcome [1],outcome [2],outcome [3],AC50 [3],AC50 [1],AC50 [2]
O=C(OC(=O)C(F)(F)C(F)(F)F)C(F)(F)C(F)(F)F,inactive,inactive,inactive,,,
CC(=O)CC(C)C,inactive,inactive,inactive,,,
CC1CCC(C(=O)O)CC1 (stereo not given),inactive,inactive,inactive,,,
CCc1cccc(CC)c1N(COC)C(=O)CS(=O)(=O)O,inactive,inactive,inactive,,,
O=C(O)c1cccc(C(=O)O)n1,inactive,inactive,inactive,,,
O=C(c1cc(O)c(O)c(O)c1)c1ccc(O)c(O)c1O,inactive,inactive,inactive,,,
O=C(F)C(F)(F)C(F)(F)C(F)(F)C(F)F,inactive,inactive,inactive,,,
c1cc2cccc3c4cccc5cccc(c(c1)c23)c54,inactive,inactive,inactive,,,
Oc1cc2ccccc2cc1O,inactive,inactive,inactive,,,
OCC(F)(F)C(F)(F)C(F)(F)C(F)(F)C(F)(F)C(F)(F)C(F)(F)C(F)(F)C(F)(F)C(F)(F)C(F)(F)F,inactive,inactive,inactive,,,
O=C(O)C(F)(F)OC(F)(F)C(F)(F)OC(F)(F)C(F)(F)OC(F)(F)C(F)(F)C(F)(F)C(F)(F)F,,inactive,inactive,,37.7 µM (active) and 27.1 µM (active),
CCC(C)c1nccnc1OC (stereo not given),inactive,inactive,inactive,,,
O=C(O)CCC(F)(F)C(F)(F)C(F)(F)C(F)(F)C(F)(F)F,inactive,inactive,inactive,,,
O=C(Nc1ccc(Cl)c(Cl)c1)c1cc(Cl)cc(Cl)c1O,inactive,inactive,inactive,,,
O=C(NCc1ncc(C(F)(F)F)cc1Cl)c1c(Cl)cccc1Cl,inactive,inactive,inactive,,,
FC(F)(F)C1(F)C(F)(F)C(F)(F)C(F)(F)C1(F)F,inactive,inactive,inactive,,,
O=C1c2ccc(O)c(O)c2C(=O)c2c(O)ccc(O)c21,inactive,inactive,,4.28 µM (active),,
C=CCOCC(CO)(CO)CO,inactive,inactive,inactive,,,
FC1(F)C=CC(F)(F)C1(F)F,inactive,inactive,inactive,,,
CC1=NN(c2ccccc2)C(=O)C1,inactive,inactive,inactive,,,
CCOC(=O)c1nc(C(Cl)(Cl)Cl)n(-c2ccc(Cl)cc2Cl)n1,inactive,inactive,,29.6 µM (active),,
CCCCCCCCCCCC[N+](C)(C)CCCCCCCCCCCC,inactive,,,182 µM (active),,16.4 µM (active)
